The campaign covered roughly 300,000 compounds. About 37,000 (12%) were called active. What follows is part of a selection rich in actives, with near analogues and random picks from the rest. A number with no mark means an inactive call. Rule as the data show it: active = max response mostly above about 13% (no sharp cut-off); inactive = mostly below about 14%.
experiment: Cycloheximide Counterscreen for Small Molecule Inhibitors of Shiga Toxin; settings: cell reporter, cycloheximide protein synthesis inhibition counterscreen; hits give high values; also: read at 38.3 µM for the half of the compounds with a filed dose; 0% is about no effect

| Compound | max response |
| --- | --- |
| COc1cc(CCC(=O)OCC(=O)Nc2cccc(S(N)(=O)=O)c2)cc(OC)c1OC | -3.66% |
| CCOc1ccc(NS(=O)(=O)c2cc(C)c(C)cc2C)cc1 | 0.868% |
| CSc1ncccc1C(=O)Nc1ccc(C)cn1 | 9.66% (active) |
| CCOC(=O)NN1C(=O)c2ccccc2NC1c1cccc(O)c1 (configuration not stated) | 7.43% |
| C/C(=N\NC(=O)COc1c(C)cccc1C)c1cccs1 | 6.57% |
| COc1cc(NC(=S)N2CCCC(C)C2)c(OC)cc1Cl (configuration not stated) | 17.5% (active) |
| Cc1cc(C)c(SCCc2ccncc2)c(C)c1 | 1.01% |
| C/C(CC(=O)Nc1ccc(N(C)C)cc1)=N\NC(=O)c1ccccc1F | 38.4% (active) |
| COc1ccccc1Oc1ccc(N/C=C2/CCCC2=O)cc1 | 15.4% (active) |
| Cc1cccc(NC(=O)c2ccc3nsnc3c2)c1C | 10.4% (active) |
| Oc1ccccc1C=NC1CCCCC1N=Cc1ccccc1O (configuration not stated) | 6.63% |
| CC[C@@H]1Cc2cc(O)ccc2C2=C1c1ccc(O)cc1C[C@H]2CC | -6.86% |
| CN(C)c1cc(-c2ccc(F)cc2)oc(=O)c1Cl | 2.21% |
| CCOCCCN(C)C1CCN(C(=O)c2oc3ccccc3c2NC(=O)COc2cccc(C)c2)CC1 | -3.98% |
| COc1ccccc1C(=O)NNC(=O)CCN1C(=O)/C(=C\c2ccccc2)SC1=S | -3.61% |
| CCOC(=O)c1ccc(NC(=O)c2ccc(NC(=O)C3CCCO3)cc2)cc1 (configuration not stated) | 13.9% |
| COc1ccc(NC(=O)CCCN2C(=O)C(c3ccccc3)Oc3cccnc32)cc1 (configuration not stated) | 21.3% |
| O=C(Nc1ccc(Cl)c(Cl)c1)c1ccccc1NC(=O)C1CC=CCC1C(=O)O (configuration not stated) | 38.2% (active) |
| COC(=O)/C=C/C(=O)NCc1ccco1 | -1.68% |
| O=C(O)c1ccccc1-c1ccccc1C(=O)Nc1cccc2ccccc12 | -3.02% |
| O=C(COc1cccc(-n2cnnn2)c1)NCCC1=CCCCC1 | 0.68% |
| Cc1cc(Cl)c(S(=O)(=O)N(C)C)cc1OCC(N)=O | 4.25% |
| O=C(N/N=C/c1coc2ccccc2c1=O)c1cc2ccccc2o1 | 13.8% |
| COc1ccc(C(=O)Nc2ccccc2C(=O)N/N=C/c2ccccc2OC)cc1 | 17.9% |
| CCOc1ccc(S(=O)(=O)NCc2ccc3c(c2)OCO3)cc1C | -1.1% |
| CC(NC(=O)COC(=O)C1CCN(S(=O)(=O)c2ccccc2C(F)(F)F)CC1)c1ccccc1 (configuration not stated) | -0.765% |
| COCCCNc1nc2ccccc2nc1NS(=O)(=O)c1ccc(F)cc1 | -1.37% |

— PubChem BioAssay AID2314 (National Center for Advancing Translational Sciences (NCATS), 2010)
